The values below come from PubChem BioAssay (Tox21).

Molecules are shown by their SMILES. Results filed as inconclusive are left out. Some compounds were tested as several samples or in several runs, with calls that do not always agree. Active and inactive are the calls of the source. Unless noted, the call rests on the fitted dose curve; in most records, active means well fitted curve in the direction sought with a large enough effect in the repeat runs; inconclusive means weak or mixed curves; inactive means no such curve, though single readings can be large; an effect the other way counts as inactive or inconclusive.

Assay [1] is described as follows: A CellTox Green Cytotoxicity Assay to monitor cytotoxicity in HepG2 cells - 8 hour (AID 1224890). Further: nearly all actives have a fitted effect of over 45% in size. In a few lines: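 Real-time cytotoxicity: fluorescence of a cell-impermeant cyanine dye binding DNA of dead HepG2 cells, measured repeatedly (0–40 h) during compound exposure at 37 C. Cells seeded 600/well with reagent, dosed after 5 h.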
Assay [2] is described as follows: qHTS assay to identify small molecule antagonists of the androgen receptor (AR) signaling pathway using the MDA cell line in the presence of 0.5 nM R1881 - cell viability counter screen (AID 1259242). Further: nearly all actives have a fitted effect of over 45% in size. Further: potency means the concentration at half of the fitted maximal effect. In short, it runs like this:
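Live-cell protease activity was measured by CellTiter-Fluor fluorescence after 30 min. Before that, MDA-kb2 MMTV-luciferase cells had 16 hr at 37C without CO2, exposed to test compounds and 0.5 nM R1881 final.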
In general terms: Quantitative high-throughput screening tests each substance at several concentrations.

In assay [3] the target is Estrogen receptor (Homo sapiens) (UniProt P03372). Description: qHTS assay to identify small molecule antagonists of the estrogen receptor alpha (ER-alpha) signaling pathway using the BG1 cell line in the presence of 0.1 nM 17-beta-estradiol (AID 1259244). Further: nearly all actives have a fitted effect of over 50% in size. In short, it runs like this: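 Luciferase luminescence (ONE-Glo, 30 min at room temperature) was read after 22 hr at 37C exposure to compounds plus 17beta-estradiol at 0.1 nM final. Cells were VM7Luc4E2 with endogenous ER-alpha and an ERE-driven luciferase, pre-cultured 5 days in hormone-depleted medium.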
Estrogen receptor (Homo sapiens), sequence (P03372 whole entry, looked up): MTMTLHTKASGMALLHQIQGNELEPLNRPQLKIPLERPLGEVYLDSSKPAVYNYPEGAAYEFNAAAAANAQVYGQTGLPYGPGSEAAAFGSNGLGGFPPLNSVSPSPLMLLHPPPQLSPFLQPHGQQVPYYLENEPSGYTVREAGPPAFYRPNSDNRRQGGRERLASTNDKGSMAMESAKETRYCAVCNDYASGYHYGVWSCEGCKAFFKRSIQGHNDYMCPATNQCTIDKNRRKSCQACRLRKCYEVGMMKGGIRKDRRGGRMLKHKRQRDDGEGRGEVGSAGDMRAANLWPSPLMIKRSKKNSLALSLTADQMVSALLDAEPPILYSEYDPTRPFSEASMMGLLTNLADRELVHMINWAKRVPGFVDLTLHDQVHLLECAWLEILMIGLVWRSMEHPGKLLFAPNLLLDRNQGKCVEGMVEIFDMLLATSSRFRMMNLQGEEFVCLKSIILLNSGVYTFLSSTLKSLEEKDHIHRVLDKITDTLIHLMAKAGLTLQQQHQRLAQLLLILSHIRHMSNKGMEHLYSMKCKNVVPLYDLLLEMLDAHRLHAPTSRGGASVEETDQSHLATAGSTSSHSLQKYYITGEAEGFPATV

Assay [4] in a line: qHTS assay to identify small molecule HDAC inhibitors (AID 1259364). Further: top concentration of the series differs between compounds; nearly all actives have a fitted effect of over 45% in size. In a few lines: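 Luminescence read after 30 min room-temperature HDAC-Glo incubation measures cellular class I/II HDAC activity. Compounds were applied for 2 hr at 37 C to HCT-116 wild-type cells seeded the day before.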
Assay [5] is described as follows: qHTS assay to identify small molecule HDAC inhibitors - cell viability counter screen (AID 1259365). Further: series mostly up to about 92 µM; nearly all actives have a fitted effect of over 50% in size. In short, it runs like this:
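To flag cytotoxic hits, 1,500 wild-type HCT-116 cells per well, plated the day before, receive test compounds for 2hr at 37 C before CellTiter-Glo reagent and a luminescence read.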

Assay [6] is described as follows: qHTS assay to identify small molecule antagonists of the sonic hedgehog signaling (Shh) pathway - cell viability counter screen (AID 1259367). Further: nearly all actives have a fitted effect of over 55% in size. Further: potency means the concentration at half of the fitted maximal effect. In short, it runs like this: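 Tox21 library chemicals were tested on a Gli1-Luc NIH/3T3 clone (2,000 cells/well) stimulated by conditioned medium; viability was quantified as fluorescence from CellTiter-Fluor reagent added at 23 hr.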

Assay [7] can be described thus: qHTS assay to identify small molecule agonists of the sonic hedgehog signaling (Shh) pathway - cell viability counter screen (AID 1259366). Further: nearly all actives have a fitted effect of over 50% in size. Further: potency means the concentration at half of the fitted maximal effect. In short, it runs like this:
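Fluorescence from CellTiter-Fluor reports live cells in this counter screen. NIH/3T3-derived Gli1-Luc reporter cells receive test compounds for 24hr at 37C; reagent goes in at 23hr.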

Assay [8] in a line: qHTS assay to identify small molecule phospholipidosis (PLD) inducers (AID 1259344; active means well fitted curve in the direction sought with a large enough effect; an effect the other way counts as inactive or inconclusive). In short, it runs like this: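 Image-based: LipidTOX Red pit count/intensity per well and per cell; HepG2, 24 h compound at 37 C, PFA fixation, Hoechst counterstain.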
Assay [9] can be described thus: qHTS assay to identify small molecule antagonists of the estrogen receptor alpha (ER-alpha) signaling pathway using the BG1 cell line in the presence of 0.1 nM 17-beta-estradiol - cell viability counter screen (AID 1259241). Further: nearly all actives have a fitted effect of over 40% in size. In short, it runs like this: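 CellTiter-Fluor read (30 min, 37C) on ER-alpha/ERE-luc VM7Luc4E2 cells; 22 hr compound treatment; agonist 0.1 nM E2 final; same-well multiplex.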
On the % scale 0 is the no-effect control and ±100 the full control effect.

In the case of `CCOC(=O)CCC(C)=O`, the Potency entry in assay [1], in assay [2], in assay [4] and in assay [6] was “inactive” throughout. The outcome in [3] and in assay [5] was inactive.

In the case of `CCCCOCCOCCOCCCC`, the Potency entry in assay [1], in [2], in assay [7] and in [6] was “inactive” throughout. Besides, the compound was called inactive in assay [5].

As for `CCOC(C)(C)C`, the Potency result in [1], in [2], in assay [4], in assay [7] and in assay [6] was “inactive” in each case. In addition, the result in [3] and in [5] was inactive.

`CN(C)CCCN1c2ccccc2CCc2ccc(Cl)cc21`: the Potency result in assay [1] and in assay [4] was “inactive” each time. Further, the Potency in [2] is 48.6 µM (active); in [7] it was 30.6 µM (active); in assay [6] it was 48.6 µM (active) and inactive. Also, the compound was classed as inactive in [5].

For the compound `C[N+](C)(C)CCCCCC[N+](C)(C)C`, the Potency entry in assay [1], in assay [8], in assay [4], in [7] and in assay [6] was “inactive” throughout. In addition, in assay [5], the compound was called inactive.

With `CC(=O)OCC(=O)[C@@]1(O)CCC2C3CCC4=CC(=O)CC[C@]4(C)C3[C@@H](O)C[C@@]21C` (stereo not given in full), the Potency result in [1], in [2], in assay [8], in assay [4] and in [6] was “inactive” throughout. Further, the compound was called inactive in assay [5].

As for `CC(C)OC(=O)c1ccccc1`, the Potency entry in [1], in [4], in assay [7] and in assay [6] was “inactive” each time. Besides, the outcome in assay [3] and in [5] was inactive.

As to `CCC(C)S` (stereo not given), the cytotoxicity increase in assay [1] was -0.336% [at 2.72 µM] (inactive). Moreover, the activity change, negative = inhibition in assay [4] is 0.148% [at 3.27 µM] (inactive). Further, the activity change, negative = cytotoxicity in [5] is 1.61% [at 3.27 µM] (inactive). In [6], the viability change, negative = cytotoxic was 3.76% [at 3.27 µM] (inactive).

In the case of `CN1CCCC1`, the Potency result in assay [1], in [2], in assay [4], in assay [7] and in [6] was “inactive” in each case. Further, the outcome in [3] and in assay [5] was inactive.

In the case of `CC(C)c1cc2c(cc1S(=O)(=O)O)[C@@]1(C)CCC[C@@](C)(C(=O)O)[C@@H]1CC2`, the outcome in assay [9], in assay [3] and in assay [5] was inactive. Further, the Potency entry in assay [2], in assay [8], in assay [4], in assay [7] and in assay [6] was “inactive” each time.

As for `OCCOc1ccc(OCCO)cc1`, the Potency result in [1], in assay [2], in assay [4], in assay [7] and in [6] was “inactive” each time. In addition, the outcome in assay [3] and in assay [5] was inactive.

Regarding `CCCCC/C=C\CCC=O`, the result in assay [9], in assay [3] and in assay [5] was inactive. For the same compound, the Potency entry in [2], in assay [4] and in assay [6] was “inactive” each time.

As to `N=C(N)c1ccccc1`, the result in [9] and in [5] was inactive. Further, the Potency result in assay [4], in assay [7] and in assay [6] was “inactive” throughout.

On to `CO[C@]12C[C@@H](COC(=O)c3cncc(Br)c3)CN(C)[C@@H]1Cc1cn(C)c3cccc2c13`, for which the result in assay [9] and in [5] was inactive. In addition, the Potency result in [2], in [8], in assay [4], in assay [7] and in assay [6] was “inactive” each time.

On to `NS(=O)(=O)c1ccccc1Cl`, for which the outcome in [5] was inactive. Also, the Potency entry in assay [7] and in assay [6] was “inactive” throughout.

In the case of `CCCCCSCCCCC`, the Potency result in assay [2], in assay [4], in assay [7] and in assay [6] was “inactive” in each case. Also, the outcome in assay [3] and in assay [5] was inactive.

`O=C(O)CCCc1ccccc1`: the Potency entry in assay [8], in assay [4], in [7] and in assay [6] was “inactive” throughout. Also, in assay [5], the compound was called inactive.

As for `NC(=O)c1ccc([N+](=O)[O-])cc1`, the result in [9] and in assay [5] was inactive. Besides, the Potency entry in [2], in assay [7] and in assay [6] was “inactive” in each case.

Regarding `CCc1ccc(O)c(OC)c1`, the result in assay [9] and in assay [5] was inactive. Besides, the Potency result in assay [2], in assay [4], in assay [7] and in assay [6] was “inactive” each time.

Regarding `CCCCCCCCCCCC`, the Potency result in [2], in assay [7] and in assay [6] was “inactive” throughout. In addition, the compound was classed as inactive in assay [5].

`Cc1c(NC(C)C)c(=O)n(-c2ccccc2)n1C`: the Potency entry in assay [2], in assay [8], in assay [7] and in assay [6] was “inactive” in each case. The result in assay [3] and in assay [5] was inactive.

With `CCN(Cc1ccncc1)C(=O)C(CO)c1ccccc1` (stereo not given), the outcome in [9] and in assay [5] was inactive. Also, the Potency entry in assay [2], in [8], in [4] and in assay [6] was “inactive” in each case.

In the case of `CO/N=C(/C(=O)N[C@@H]1C(=O)N2C(C(=O)OCOC(=O)C(C)(C)C)=C(C)CS[C@H]12)c1csc(N)n1`, the outcome in assay [9] and in assay [5] was inactive. In addition, the Potency result in [2], in assay [8], in assay [4] and in assay [6] was “inactive” in each case.

As for `CCc1nccnc1CC`, the activity change, negative = cytotoxicity in [9] is -0.0848% [at 19 µM] (inactive); in assay [5], 0.191% [at 19 µM] (inactive). The viability change, negative = cytotoxic in [2] is 6.4% [at 19 µM] (inactive); in assay [7], 3.6% [at 19 µM] (inactive). The results for the activity change, negative = inhibition in [3] and in assay [4] were 2.66% [at 19 µM] (inactive) and 0.718% [at 19 µM] (inactive), respectively. For the same compound, the Potency entry in [6] is “inactive”.
